In PubChem BioAssay (NCI) one finds growth inhibition data, which are given here for 36 compounds.

Each structure is given as a SMILES string. “And” between values parts separate entries of the source, which are not always exact repeats. Equal entries are not always repeated. Compounds without any hit were thinned out: in the full panel of roughly 79,000, 15% have a hit. Unmarked numbers belong to inactive results. The source made the active and inactive calls. Rule as the data show it: active = growth inhibition above about 70%; inactive = the rest.

Assay [1] in a line: NCI Yeast Anticancer Drug Screen. Data for the rad50 strain (AID 155).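 Also: 0% = growth of vehicle-only cultures of the same strain.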 Conditions: S. cerevisiae rad50 strain growth inhibition, active compounds read high; at 50.0 µM unless noted. In short, it runs like this: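 Genetically altered yeast (DNA repair pathway); compound treatment; growth inhibition vs vehicle ctrl.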
The nature of assay [2]: NCI Yeast Anticancer Drug Screen. Data for the mec2-1 strain (AID 157). Conditions: S. cerevisiae mec2-1 strain, active compounds read high; at 50.0 µM unless noted. In short, it runs like this:
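Each compound was tested on mec2-1 yeast, a strain altered in DNA damage repair or cell cycle control. Growth inhibition is reported relative to vehicle.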

Assay [3] is described as follows: NCI Yeast Anticancer Drug Screen. Data for the sgs1 mgt1 strain (AID 161).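 Also: 0% = growth of cultures given vehicle only.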 Particulars: S. cerevisiae sgs1 mgt1 strain, active compounds read high; at 50.0 µM unless noted. Put shortly:
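Mutant yeast exposed to compound; growth scored against vehicle-only wells.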

The nature of assay [4]: NCI Yeast Anticancer Drug Screen. Data for the cln2 rad14 strain (AID 165).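 Also: 0% = growth equal to vehicle treated cultures.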 Conditions: S. cerevisiae cln2 rad14 strain, active compounds read high; at 50.0 µM unless noted. Put shortly: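 Test compounds were added to cln2 rad14 yeast cultures; inhibition of growth was then determined by comparison with vehicle treatment.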
Assay [5] is described as follows: NCI Yeast Anticancer Drug Screen. Data for the bub3 strain (AID 167). Particulars: S. cerevisiae bub3 mutant strain, active compounds read high; at 50.0 µM unless noted. Put shortly:
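Yeast carrying a defined mutation is treated with each compound, and growth is compared with that of vehicle-exposed cells to give inhibition.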

Assay [6] in a line: NCI Yeast Anticancer Drug Screen. Data for the mlh1 rad18 strain (AID 175). Conditions: S. cerevisiae mlh1 rad18 strain growth inhibition, active compounds read high; at 50.0 µM unless noted. In short, it runs like this:
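Inhibition values reflect reduced growth of mutant yeast versus vehicle-treated controls following compound exposure; the mutations affect DNA damage repair.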

For `C(=Nc1cccc2ccccc12)c1cccs1`, the growth inhibition in assay [1] was -8.95%; in assay [2], -4.85%; in assay [3], 2.6%; in assay [4], -19%; in assay [5], 0.25%; in assay [6], -19.8%.

`COC(=O)C1(c2ccccc2)N=C(c2ccc(C)cc2)ON1c1ccccc1` (stereo unspecified): the growth inhibition in assay [1] is -5.95%; in assay [2], 7.05%; in assay [3], -7.85%; in assay [4] it was 12.7%; in assay [5], -1%; in assay [6], 10.1%.

With `COC(=O)C1=CN(CCc2ccc(O)cc2)C(=O)C2C1CC(O)C2C` (stereo unspecified), the growth inhibition was 5.6% in assay [1]; -6.2% in assay [2]; 1.2% in assay [3]; -2.2% in assay [4]; -4.55% in assay [5]; -10.2% in assay [6].

On to `COc1cc2c(c3oc4c(O)cccc4c(=O)c13)CC(C(C)(O)CO)O2` (stereo unspecified), for which the growth inhibition in assay [1] is 24.2%; in assay [2], -11.6%; in assay [3], -23.4%; in assay [4], -9.25%; in assay [5] it was -42.8%; in assay [6], -33.6%.

In the case of `CCC(C)(C)NC(N)=O`, the growth inhibition was 13.1% in assay [1]; 22.6% in assay [2]; 8.55% in assay [3]; -34.2% in assay [4]; 8.55% in assay [5]; 23.7% in assay [6].

Consider `COc1ccc(NC(=O)Nc2ccc(F)cc2)c(OC)c1`, for which the growth inhibition in assay [1] is 16.1%; in assay [2] it was 4.9%; in assay [3] it was 10.9%; in assay [4], 13.9%; in assay [5], 24.2%; in assay [6], 7.45%.

On to `CCOc1cccc(OCC)c1`, for which the growth inhibition in assay [1] was 23.1%; in assay [2] it was 27.1%; in assay [3], -7.4%; in assay [4], -2.05%; in assay [5], 1.4%; in assay [6], 13.9%.

As to `CN(C)CC1(C)CC/C(=C\c2ccc3c(c2)OCO3)C1=O` (stereo unspecified), the growth inhibition was 58.4% in assay [1]; 30.4% in assay [2]; 45% in assay [3]; 51.9% in assay [4]; 29.9% in assay [5]; 56% in assay [6].

With `NCc1ccc(F)cc1`, the growth inhibition in assay [1] is 24.9%; in assay [2], -10.7%; in assay [3], 32%; in assay [4], 12.7%; in assay [5], 2.4%; in assay [6], 26.5%.

Take `Cc1ccc([N+](=O)[O-])cc1N`: the growth inhibition in assay [1] was 31%; in assay [2] it was 25.4%; in assay [3], 4.15%; in assay [4] it was 23.2%; in assay [5], 17.1%; in assay [6] it was 14.7%.

On to `COc1ccccc1C(=O)NCC1CCCN2CCCCC12` (stereo unspecified), for which the growth inhibition in assay [1] was 6.5%; in assay [2], -6.95%; in assay [3] it was 14.9%; in assay [4] it was -6.5%; in assay [5], 0.7%; in assay [6], -45.4%.

For the compound `Cc1ccc(N(C)S(=O)(=O)c2ccccc2[N+](=O)[O-])cc1`, the growth inhibition in assay [1] is 19.1%; in assay [2], -17.6%; in assay [3], 28.3%; in assay [4] it was 12.1%; in assay [5] it was 14.1%; in assay [6] it was 19.6%.

For the compound `CCC1(CC)C(=O)NN(C(=O)c2ccc(Cl)cc2)C1=O`, the growth inhibition was -4.9% in assay [1]; -22.9% in assay [2]; 28.4% in assay [3]; 7.15% in assay [4]; -5.6% in assay [5]; -37.5% in assay [6].

As to `CC(=O)c1ccc2c(c1)NC(=O)CC(C)N2` (stereo unspecified), the growth inhibition in assay [1] was 0.65%; in assay [2], -1.25%; in assay [3], 11.9%; in assay [4], -25.6%; in assay [5], 5.05%; in assay [6] it was 0.3%.

On to `COCS(=O)(=O)c1ccccc1`, for which the growth inhibition in assay [1] is 2.55%; in assay [2], -6.1%; in assay [3], 11.8%; in assay [4], 14.3%; in assay [5], 6.55%; in assay [6], 0.15%.

In the case of `NS(=O)(=O)c1ccc(N=Nc2ncccc2O)cc1`, the growth inhibition is 19.4% in assay [1]; 3.4% in assay [2]; -12.3% in assay [3]; -30.6% in assay [4]; -44% in assay [5]; 20.6% in assay [6].

In the case of `O=C1OC(C(O)C(O)CO)C(O)=C1O` (stereo unspecified), the growth inhibition in assay [1] was 16.8% and 0.95%; in assay [2], 3.7% and 13.8%; in assay [3], -11.3% and -13.8%; in assay [4], 4.25% and -8.15%; in assay [5], 2.75% and -8.6%; in assay [6], 19.7% and 6.2%.

As to `CN(C)CC(C(=O)/C=C/c1ccccc1)C(C)(C)C` (stereo unspecified), the growth inhibition was -10.4% in assay [1]; -21.9% in assay [2]; -16.2% in assay [3]; 11.6% in assay [4]; -11% in assay [5]; -38.3% in assay [6].

As to `O=C(c1ccc([N+](=O)[O-])cc1)N(Cc1ccccc1)Cc1ccccc1` (tested in a mixture with another compound), the growth inhibition in assay [1] is -7%; in assay [2] it was 15.7%; in assay [3], -12.7%; in assay [4], -10.9%; in assay [5], 26.8%; in assay [6], 9.5%.

As to `O=[N+]([O-])c1nccn1CC1OC(n2ccnc2[N+](=O)[O-])C(O)C(O)C1O` (stereo unspecified), the growth inhibition in assay [1] is 0.3%; in assay [2] it was 2.6%; in assay [3], -2.95%; in assay [4], 5.9%; in assay [5], 25.3%; in assay [6], 6.25%.

Regarding `C=C1CCCC(C)(C)[C@@H]1CC/C(C)=C/Cn1c2cccc(=O)c-2nc2ccccc21`, the growth inhibition is 12.8% in assay [1]; 6.75% in assay [2]; 2.15% in assay [3]; 2.4% in assay [4]; -17.4% in assay [5]; 19.2% in assay [6].

Regarding `CCCCCCCCCCCC[N+](C)([O-])CCCCCC[N+](C)([O-])CCCCCCCCCCCC` (stereo unspecified), the growth inhibition in assay [1] was 96.2% (active); in assay [2] it was 98.7% (active); in assay [3] it was 97.8% (active); in assay [4] it was 96.5% (active); in assay [5], 96.5% (active); in assay [6], 97% (active).

Take `CC12CCC([C@H](C(O)C3CCCCC3)C1=O)C2(C)C` (stereo partly specified): the growth inhibition in assay [1] was -2.7%; in assay [2], -16.6%; in assay [3] it was -12.8%; in assay [4], 16.6%; in assay [5], -5.7%; in assay [6], -5.1%.

As to `O=C(O)/C=C/C(=O)NCCCCCCNC(=O)/C=C/C(=O)O`, the growth inhibition in assay [1] was 4.55%; in assay [2], -26.4%; in assay [3], 2%; in assay [4], -8.7%; in assay [5], -16.9%; in assay [6] it was -15.1%.

With `Clc1ccccc1Nc1nc(Nc2ccccc2Cl)nc(Nc2ccccc2Cl)n1`, the growth inhibition was 21.1% in assay [1]; 19.4% in assay [2]; 21.6% in assay [3]; 37.9% in assay [4]; 7.3% in assay [5]; 5.95% in assay [6].

As to `C=CCCCCCCCCCCCCCCCC`, the growth inhibition in assay [1] is -24%; in assay [2], -49%; in assay [3], -23.1%; in assay [4] it was -13.2%; in assay [5], -27.6%; in assay [6], -9.2%.

As to `Cc1ncc(CO)c(CO)c1OCC(O)CN1CCN(c2ccc(F)cc2)CC1` (stereo unspecified), the growth inhibition was -15.8% in assay [1]; -2.65% in assay [2]; -8.25% in assay [3]; -41.2% in assay [4]; -6.9% in assay [5]; -0.45% in assay [6].

Take `O=C(Cc1cccnc1)c1cccnc1`: the growth inhibition in assay [1] was -52.3%; in assay [2] it was -18.9%; in assay [3], -8.15%; in assay [4] it was -11.9%; in assay [5], -15%; in assay [6], -7.55%.

In the case of `Nc1ccc(N)c2c(O)c3ccccc3c(O)c12`, the growth inhibition in assay [1] was 5.2%; in assay [2], 11.8%; in assay [3], 12.9%; in assay [4], -1.8%; in assay [5], 1.8%; in assay [6], 22%.

Turning to `CC1OC(O[C@H]2CC[C@]3(C)[C@H]4CC=C5[C@@H]6[C@@H](C)[C@H](C)CC[C@]6(C(=O)OC6OC(CO)C(O)C(O)C6O)CC[C@@]5(C(=O)O)[C@]4(C)CC[C@H]3C2(C)C)C(O)C(O)C1O` (stereo partly specified), the growth inhibition in assay [1] is -11.8%; in assay [2], -1.8%; in assay [3] it was -31.6%; in assay [4] it was -29.5%; in assay [5], -23.2%; in assay [6], -40.5%.

For `CCCCCCCCCCCCC(=O)N1CCOCC1`, the growth inhibition in assay [1] was 99.5% (active); in assay [2], 99.7% (active); in assay [3] it was 99.8% (active); in assay [4], 99.5% (active); in assay [5] it was 99.6% (active); in assay [6] it was 99.5% (active).

With `O=C1c2ccccc2C(=O)c2cc3nc4c5ccccc5c5ccccc5c4nc3cc21`, the growth inhibition was -35% in assay [1]; -21.2% in assay [2]; -27.2% in assay [3]; -37.6% in assay [4]; 3.35% in assay [5]; -13.6% in assay [6].

Consider `CC(=O)c1ccc([N+](=O)[O-])[nH]1`, for which the growth inhibition in assay [1] is -16.4%; in assay [2], 23.1%; in assay [3], -32.9%; in assay [4], -3.8%; in assay [5], -3.95%; in assay [6], -5.1%.

On to `COC(=O)CCn1cnc2c(SC)ncnc21`, for which the growth inhibition in assay [1] is -27.2%; in assay [2] it was 16.2%; in assay [3] it was -44%; in assay [4], 21.5%; in assay [5], 19.2%; in assay [6], -12.7%.

On to `CCCCCCCCN(CCCCCCCC)CC(O)c1ccnc2c(Cl)cc(Cl)cc12` (stereo unspecified), for which the growth inhibition is 16.5% in assay [1]; 15.2% in assay [2]; 43.2% in assay [3]; 5.7% in assay [4]; 4.85% in assay [5]; 33.3% in assay [6].

Take `Cc1ccc(S(=O)(=O)Oc2ccc3oc4cccc(NCCN(C)C)c4c(=O)c3c2)cc1`: the growth inhibition is -3.5% in assay [1]; -13.7% in assay [2]; -21.4% in assay [3]; 5% in assay [4]; -6.4% in assay [5]; 3.1% in assay [6].
